KCNQ2 pot = KCNQ2 (rat) channel potentiation. O88943. CHO-K1 KCNQ2, FluxOR thallium flux fluorescence; active compounds read high. B-score at 10 µM. actives 0.54% (n = 310,000). AID 2239;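 active = fluorescence ratio B-score at least 3 SD of library B-scores, with initial fluorescence B-score within 3 of them, cut at about 5.3 in these data; same plate scores as AID 2156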;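 also: B-score of peak minus minimum over baseline fluorescence ratio after K+ and Tl+ stimulus; positive B-score means potentiation of KCNQ2 with more thallium influx and brighter signal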
KCNQ2 block = inhibitors of rat KCNQ2 potassium channel; AID 2156; O88943; B-score at 10 µM; CHO-K1 KCNQ2, FluxOR thallium flux, 20 min; active compounds read low; actives 1.1% (n = 310,000);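 active = fluorescence ratio B-score at most minus 3 library SDs, with starting brightness B-score within 2 library SDs, cut at about -5.5 in these data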
Kir21 confirm = confirmation of mouse Kir2.1 potassium channel inhibitors. Kir2.1-expressing cells, FluxOR thallium flux fluorescence; active compounds read low. actives 41% (n = 2,300). shares compounds with KCNQ2 pot. Tl flux remaining, % of negative control (active compounds read low), % at 10 µM. AID 2032;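 active = Primary-screen hit whose thallium flux fell at least 3 control SD below untreated wells in both duplicates, with normal baseline fluorescence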;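 also: 0% = blank wells without stimulus and 100% = stimulated no-compound controls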
HEK293 Tl flux = parental HEK293 activity in Kir2.1 inhibitor counter-screen; parental HEK293 cells, FluxOR thallium flux fluorescence; 0% = unstimulated blank wells; shares compounds with KCNQ2 pot; AID 2105; actives 19% (n = 2,300); FluxOR signal as % of negative control (100 = no effect), % at 10 µM;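 active = dye signal at least 3 control SD above or below untreated wells in both duplicates, raw fluorescence within 3, either direction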;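 also: percent is based on the flux ratio of peak minus minimum fluorescence over baseline F0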
CHO-K1 Tl ctr = parental CHO-K1 activity in KCNQ2 potentiator counter-screen; shares compounds with KCNQ2 pot; parental CHO-K1 cells, FluxOR thallium flux fluorescence; zero = vehicle mean+3SD, 100% = vehicle-minus-blank window; activity increase over 3SD of controls, % at 10 µM; actives 43% (n = 1,200); AID 2282;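 active = signal rise of at least 3 SD above the untreated control mean, in both duplicate wells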;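 also: counter screen of KCNQ2 potentiator hits so any rise reflects channel-independent effects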
KCNQ1 pot spec = human KCNQ1 counter-target activity of KCNQ2 potentiators. shares compounds with KCNQ2 pot. CHO KCNQ1 stable, FluxOR thallium flux fluorescence; beyond 3SD, as % of vehicle-control signal. activation over 3SD threshold, % at 10 µM. actives 28% (n = 1,200). AID 2283;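 active = fluorescence ratio rise of at least 3 SD of vehicle wells above their mean, in both replicate wells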;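 also: 0% = vehicle mean plus 3 SD and 100% = vehicle minus unstimulated blank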
Target sequence (P51787 whole entry, looked up): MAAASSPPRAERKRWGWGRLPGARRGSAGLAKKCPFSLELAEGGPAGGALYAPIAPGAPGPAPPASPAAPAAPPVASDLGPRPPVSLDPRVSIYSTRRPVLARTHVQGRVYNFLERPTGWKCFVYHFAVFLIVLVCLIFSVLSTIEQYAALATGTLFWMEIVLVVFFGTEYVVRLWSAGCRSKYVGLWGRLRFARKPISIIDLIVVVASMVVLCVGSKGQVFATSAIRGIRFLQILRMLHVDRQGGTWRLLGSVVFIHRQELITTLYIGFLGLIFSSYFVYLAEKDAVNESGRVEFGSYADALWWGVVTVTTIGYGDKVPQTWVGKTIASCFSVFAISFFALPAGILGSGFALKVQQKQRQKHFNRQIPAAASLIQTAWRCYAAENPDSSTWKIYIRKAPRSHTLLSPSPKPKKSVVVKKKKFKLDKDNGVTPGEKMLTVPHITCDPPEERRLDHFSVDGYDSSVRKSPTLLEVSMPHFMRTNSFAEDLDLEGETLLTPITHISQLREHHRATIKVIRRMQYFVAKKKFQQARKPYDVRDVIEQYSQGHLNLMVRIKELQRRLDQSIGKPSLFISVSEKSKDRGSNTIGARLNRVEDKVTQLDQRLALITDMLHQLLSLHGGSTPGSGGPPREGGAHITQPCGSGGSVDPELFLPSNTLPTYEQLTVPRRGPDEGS
KCNQ2 pot confirm = rat KCNQ2 channel potentiator confirmation; shares compounds with KCNQ2 pot; CHO-KCNQ2 cells, FluxOR thallium flux fluorescence; potentiation, less the hit threshold, % at 10 µM; actives 68% (n = 1,200);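 active = fluorescence ratio rising 3 SD or more over the vehicle control mean in both replicates, plus primary screen hit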;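 also: peak minus minimum thallium fluorescence divided by baseline after K/Tl stimulus; 0% = vehicle mean plus 3 SD and 100% = vehicle minus unstimulated blank difference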
Kir2-1 sel = selectivity of KCNQ2 potentiators: effect on mouse Kir2.1. shares compounds with KCNQ2 pot. HEK293 Kir2.1, FluxOR thallium flux fluorescence. activity over 3SD threshold, % at 10 µM. actives 2% (n = 1,200). AID 2345;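 active = fluorescence ratio rise of at least 3 SD above the vehicle-control mean, seen in both replicates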;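 also: 0% = vehicle mean plus 3 SD and 100% = vehicle minus no-stimulus blank window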
KCNQ2 W236L MoA = KCNQ2 potentiators acting on retigabine-insensitive rat KCNQ2 W236L mutant. CHO KCNQ2-W236L, automated patch clamp current. current increase over 3SD of negative controls (%), active compounds read high, % at 25 µM. shares compounds with KCNQ2 pot. AID 2558. actives 10% (n = 940);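 active = current increase at least 3 SD of the untreated controls above them in both duplicate recordings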
* marks the source's active call; other numbers are inactive results; i = inactive; · = no result given. Rows were chosen to be rich in hits. Some 1.6% of all compounds tested hit in one or more screens of this group.

SMILES	KCNQ2 pot	KCNQ2 block	Kir21 confirm	HEK293 Tl flux	others
COC(=O)c1ccccc1NC(=O)CCCn1nc([N+](=O)[O-])c(Br)c1C	1.8	i	·	·
CN(C)S(=O)(=O)N(CC(=O)Nc1ccc(S(=O)(=O)N2CCCC2)cc1)c1ccccc1	·	i	·	·
CC1=C(C(=O)OC2CCCCCCC2)C(c2cccc(O)c2)NC(=O)N1 (configuration not stated)	20*	i	i	i	CHO-K1 Tl ctr=0;KCNQ1 pot spec=-7;KCNQ2 pot confirm=82*;Kir2-1 sel=-19;KCNQ2 W236L MoA=29%*
CCCn1c(=O)c2c(C(=O)OCC)cc(-c3ccco3)nc2n(CCC)c1=O	·	i	·	·
CC1=NN(c2cccc(C(=O)O)c2)C(=O)/C1=C\C=C/c1ccccc1	7.2*	i	i	i	CHO-K1 Tl ctr=33*;KCNQ1 pot spec=-2;KCNQ2 pot confirm=36*;Kir2-1 sel=-62;KCNQ2 W236L MoA=i
CC(/C=N/n1c(C2CCCCC2)n[nH]c1=S)=C\c1ccccc1	8.3*	i	i	i	CHO-K1 Tl ctr=92*;KCNQ1 pot spec=23*;KCNQ2 pot confirm=-15;Kir2-1 sel=-26
CC1CCN(c2ccccc2NC(=S)NC(=O)c2ccco2)CC1	5.9*	i	i	i	CHO-K1 Tl ctr=-5;KCNQ1 pot spec=-8;KCNQ2 pot confirm=-7;Kir2-1 sel=-30
COc1cccc(CN2CC(C(=O)N3CCOCC3)CCC2=O)c1 (configuration not stated)	·	i	·	·
O=S(=O)(c1ccc(F)cc1)N1CCCc2ccccc21	·	i	71%*	i
COc1cccc(NC(=O)c2csc3c2CCCC3)c1	8*	i	i	i	CHO-K1 Tl ctr=-6;KCNQ1 pot spec=-2;KCNQ2 pot confirm=1.2*;Kir2-1 sel=-35;KCNQ2 W236L MoA=i
CCOC(=O)C1=C(C)N=c2s/c(=C\c3ccc(C(=O)O)cc3)c(=O)n2C1c1ccc(F)cc1 (configuration not stated)	7*	i	i	i	CHO-K1 Tl ctr=11*;KCNQ1 pot spec=-30;KCNQ2 pot confirm=-12;Kir2-1 sel=-45;KCNQ2 W236L MoA=i
CCOC(=O)C1CCN(c2nc3ccccc3n2CC(=O)c2ccccc2)CC1	·	i	·	·
O=C(CN1CCOCC1)Nc1cccc(Cl)c1Cl	1	i	·	·
O=C(/C=C/c1ccccc1)Nc1ccc(N2CCCCC2)cc1	0.28	i	·	·
Cc1ccc(-c2cc(C(=O)Nc3nccs3)c3ccccc3n2)c(C)c1	·	i	·	·
COc1ccc(CCNCC(O)COc2cccc(Br)c2)cc1 (configuration not stated)	0.09	i	25%*	i
COc1ccc(NC(=O)C(OC)c2ccccc2)cc1Cl (configuration not stated)	2.5	i	·	·
CC(C)c1nc(CNC(=O)C2CCC(=O)N(CCc3ccc(Cl)cc3)C2)no1 (configuration not stated)	0.02	i	·	·
NC(=O)c1sc2nc(N3CCCCC3)c3c(c2c1N)CCCC3	6.7*	i	i	i	CHO-K1 Tl ctr=10*;KCNQ1 pot spec=-12;KCNQ2 pot confirm=-5;Kir2-1 sel=-29;KCNQ2 W236L MoA=i
O=C(COC(=O)c1cccnc1Cl)NCCC1=CCCCC1	0.23	i	·	·
O=C(CSc1nc2ccccc2[nH]1)NCC1CCCO1 (configuration not stated)	·	i	·	·
O=C(/C=C/c1ccccc1)N1CCC(Cc2ccccc2)CC1	·	i	·	·
CCCCn1c(NC(=O)C2CCCCC2)nc2ccccc21	9.6*	i	i	i	CHO-K1 Tl ctr=3.9*;KCNQ1 pot spec=-15;KCNQ2 pot confirm=16*;Kir2-1 sel=-38;KCNQ2 W236L MoA=i
NC(=O)CSCc1cccc(Br)c1	·	i	·	·
O=C(NC(=S)Nc1ccc(C(F)(F)F)cc1)c1csnn1	21*	i	i	398%*	CHO-K1 Tl ctr=2.2*;KCNQ1 pot spec=-26;KCNQ2 pot confirm=69*;Kir2-1 sel=-23;KCNQ2 W236L MoA=i
SMILES	KCNQ2 pot	KCNQ2 block	Kir21 confirm	HEK293 Tl flux	others
C=CCNC(=S)Nc1sc2c(c1C(=O)OCC)CC(C(C)C)OC2 (configuration not stated)	8.8*	i	i	197%*	CHO-K1 Tl ctr=22*;KCNQ1 pot spec=84*;KCNQ2 pot confirm=14*;Kir2-1 sel=-31;KCNQ2 W236L MoA=i
COc1ccc(C(OCC(O)CNCCc2ccc(S(N)(=O)=O)cc2)c2ccc(OC)cc2)cc1 (configuration not stated)	0.06	i	·	·
Cc1cc(Cl)c(S(=O)(=O)N2CCN(c3ccc(F)cc3)CC2)cc1OCC(N)=O	0.29	i	·	·
Cc1ccsc1/C=N/NC(=O)Cc1ccc(Cl)cc1	·	i	·	·
S=c1nc(-c2ccc(Br)cc2)[nH]c2ccccc12	26*	i	i	452%*	CHO-K1 Tl ctr=-3;KCNQ1 pot spec=-4;KCNQ2 pot confirm=40*;Kir2-1 sel=-8;KCNQ2 W236L MoA=i
Cc1sc2ncnc(NCC(O)c3ccc([N+](=O)[O-])cc3)c2c1C (configuration not stated)	0.11	i	·	·
Cc1ccc(NC(=O)CN(C)CC(=O)Nc2ccccc2-c2ccccc2)cc1	·	i	·	·
CCOC(=O)c1c(NC(=O)c2ccco2)sc2c1CCCC2	0.59	i	·	·
CNC(=O)c1sccc1SCc1c(Cl)cccc1Cl	·	i	46%*	i
CN1CCN(CC(O)(c2ccc(Cl)cc2)c2ccc(Cl)cc2)CC1	·	i	50%*	i
Cc1ccc(O)c(NC(=S)NC(=O)Cc2ccc(Cl)cc2)c1	7*	i	i	i	CHO-K1 Tl ctr=0.0*;KCNQ1 pot spec=-14;KCNQ2 pot confirm=-22;Kir2-1 sel=-44
CCCc1nnc(NC(=O)c2nc(S(=O)(=O)Cc3cccc(C)c3)ncc2Cl)s1	15*	i	·	·	CHO-K1 Tl ctr=-11;KCNQ1 pot spec=-46;KCNQ2 pot confirm=99*;Kir2-1 sel=-72;KCNQ2 W236L MoA=34%*
COc1ccc(Nc2nc(-c3ccncc3)nc3ccccc23)cc1	0.1	i	·	·
O=c1nccc(SCc2ccc(Cl)cc2Cl)[nH]1	·	i	·	·
Cc1nc(C(=O)Nc2ccc(Cl)cc2Cl)nn1-c1cc(OC(C)C)c(Cl)cc1Cl	·	i	·	·
O=C(Cc1cccs1)NCc1ccc(Cl)cc1Cl	·	i	·	·
CC1CCc2c(sc3nn[nH]c(=O)c23)C1 (configuration not stated)	0.14	i	·	·
Cc1ccc(C)c(NC(=O)CN(C)C(=O)c2cc([N+](=O)[O-])ccc2N2CCOCC2)c1	0.91	i	·	·
CSc1ccc(CN(C)C(=O)CNC(=O)c2sc3ccccc3c2Cl)cc1	·	i	·	·
Cc1nn(-c2ccccc2)c(Cl)c1/C=N/NC(=O)OC(C)(C)C	·	i	·	·

Assay outcomes deposited in PubChem BioAssay by Johns Hopkins Ion Channel Center.
